# Measured values as given in the supplement of paper PMC6555819.
# How the values were obtained:
# Experiment in all cases: PBM binding z-score (relative to random genomic background probes); higher = stronger binding; sequences stand for … in GC…GCGATTGACAGCGTAGAATGAAGG
# [1] = tested on: RARb homodimer (NR concentration 270 nM)
# Summary of the method: (§1)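 Each nuclear receptor dimer, without ligand, was incubated for 1 h on custom Agilent 4×180K protein-binding microarrays. Binding was detected with antibodies against each partner (one per run), and scanned fluorescence was regression-normalized. The binding z-scores are referenced to random human genomic background probes.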
# [2] = tested on: RARg:RXRa (NR concentration 270 nM, RXRa partner concentration 90 nM)
# Summary of the method: as §1
# [3] = tested on: RARg homodimer (NR concentration 270 nM)
# Summary of the method: as §1
# [4] = tested on: RXRa DBDmut IVT, anti-RXR (DBD mutation: RXRa K156A/R161A, NR concentration 90 nM)
# Summary of the method: as §1
# [5] = tested on: RXRa homodimer (NR concentration 180 nM)
# Summary of the method: as §1
# [6] = tested on: THRa:RXRa (NR concentration 90 nM, RXRa partner concentration 90 nM)
# Summary of the method: as §1
# [7] = tested on: THRa homodimer (NR concentration 90 nM)
# Summary of the method: as §1
# [8] = tested on: VDR homodimer (NR concentration 270 nM)
# Summary of the method: as §1
Sequence,PBM binding z-score [1],PBM binding z-score [2],PBM binding z-score [3],PBM binding z-score [4],PBM binding z-score [5],PBM binding z-score [6],PBM binding z-score [7],PBM binding z-score [8]
TCTTGTAGATCAAGCTGGTTAAGAAAGCCTGAGT,-0.589,-0.384,-0.528,0.614,-0.39,-0.367,-0.87,-0.547
CCGACTGGGGCTAAGGTTACCATACTCAGTACGA,1.12,0.783,0.678,0.382,0.902,2.39,1.68,0.443
CCTACTGGGCCAAAAGTCATTGATTCCAATGCTC,0.0261,0.13,0.053,0.0698,0.153,-0.256,-0.418,-0.212
TCTTGTAGATCAATAGAGGTTAAAAAAGTGCGCT,1.19,0.821,0.586,0.81,1.39,2.21,-0.13,0.48
TCTTGTAGATCAATAGAGGGTAAGAAAGTGCGCT,0.255,0.119,0.175,1.1,0.491,0.828,-0.673,0.445
CCAGACAGGTGGGAAGGTAACTCAGCCTCGATTA,0.465,-0.192,-0.24,-0.499,-0.186,-0.392,0.393,-0.38
GCTATTAGTTGAAAGGGCAAGCGAATGATTCTCG,1.71,1.06,1.04,0.747,1.06,0.545,-0.289,0.401
CTACCAAGGTGAACAAGGTCGCTGATTACTATTC,2.04,1.88,1.55,0.77,1.8,3.28,1.81,1.27
CCGACTGGGGCAGAAAGCTTACCATACCATCCGG,-0.46,-0.395,-0.221,-0.744,-0.422,-0.808,-0.889,-0.719
ACTTACGGGACAACGAGGTTATAGCACGCGTATA,1.17,0.768,1.24,0.749,1.03,1.69,0.953,1.94
CGAACTAGGTCAGCACAGGACAGTGAAGGATGAT,2.69,3.27,4.34,0.563,1.68,3.81,0.48,-0.111
CAAACTAGGTCAAGGTCAAAGTGGGTTTGTGCCA,5.23,5.95,6.67,3.05,5.78,4.34,3.93,5.14
GCTACTGGGGCAAAGCAGGTTACCATAAGGTTGG,1.16,0.343,0.791,0.0265,0.261,2.75,0.258,-0.451
TCGAGTAGGTTACCAATGGGGCAATCAGCTTTCT,0.687,1.67,0.463,0.325,0.707,0.302,-0.774,-0.712
AGTCAAAGTTCATCTAGGTAACGTATGATATGCT,3.98,5.57,6,4.68,4.58,3.23,0.203,5.23
CCTAGTTGGTCACGAGGTCACACACCGGATATGA,4.65,5.36,4.66,1.84,5.19,4.43,4.41,3.84
TCTAGTTGGTCACGCAGGTCACACACGACGGGTA,3.63,3.59,3.7,1.03,3.08,2.92,1.81,1.76
AAAATGAGGTTACCAAAGATCAGGGAAACGCTTG,0.885,2.37,1.81,1.54,2.93,3.06,0.766,0.152
TCTATTCGTTGATTAGGGCAACCGAAACAGCGGA,0.244,0.485,0.548,0.758,0.477,0.404,0.073,-0.134

Sequence,PBM binding z-score [1],PBM binding z-score [2],PBM binding z-score [3],PBM binding z-score [4],PBM binding z-score [5],PBM binding z-score [6],PBM binding z-score [7],PBM binding z-score [8]
CGTCCAAGGTCAAAGGTGAGTGAAGAGATGACGG,4.48,6.91,6.63,3.77,8.39,4.4,2.28,2.92
TCTTGTAGATCAAAGGGTAAGAAAGCCGAAGCCT,-0.068,0.11,-0.178,0.629,0.585,-0.022,-0.878,-0.525
GCCCGGAGGACAAGGTCAGAGCTTTGTCCGTAGA,3.19,2.99,3.62,0.344,2.04,2.92,1.67,0.864
CAAACTAGGGCAAAGGTCAAAGTCGAGCCAACCA,4.68,7.57,6.04,2.02,8.18,3.87,0.591,2.25
AATACAGGGTCATAGTAGGCCAGAGTACGCACAG,3.26,4.92,4.13,3.36,5.63,4.23,1.41,3.6
CCTCCAAGGTCAATGCTAGGTCAGTGAAAGCATT,5.1,7.37,6.33,3.35,4.78,4.47,2.91,2.71
CCTAGTTGGTCAGGAGGGCACACACCGGATATGA,1.73,1.52,1.53,-0.604,0.657,0.623,0.029,0.549
CCTTACGGGTCACGAGTTTATAGCACGACGAGCG,3.38,5.62,5.24,2.39,5.78,2.82,0.451,4.44
TCTGCTAGGTCAGTTGGTCACCTAACGAGCTGCC,2.87,2.97,3.79,0.479,1.15,1.88,0.86,-0.466
CTCGAATGGTCGGTTGAGGTGAGTATACGGATAA,0.181,-0.0812,0.168,-0.376,-0.171,2.85,1.49,0.136
CCTCGGAGGACATAAGGTCAGAGCTGTCCGCTTT,3.89,3.93,3.55,0.965,2.31,3.91,2.81,1.01
CCTAGTTGGTCAAGGTCGCACACGCTATAGGTAC,2.39,1.87,2.27,0.634,1.83,2.64,1.75,2.3
ATATGTAGGTTAAGGGTCTTTCAGGTTGGTTCGC,1.78,1,0.853,0.724,1.96,1.54,1.44,1.64
CCTACTGGGCCCAAAAGGTCATTGATGCCGATAA,4.35,4.87,4.11,-0.121,5.65,3.15,0.687,1.84
TCGAGTAGGTTAGTTGGGGCATTCAGCCAACATA,0.525,-0.065,-0.0945,0.0825,-0.226,1.01,-0.251,-0.0385
TCTTGTAGATCAAGCAGGTTAGGAAAGCCTGAGT,0.012,-0.289,-0.589,0.37,-0.0446,0.0299,-0.467,0.231
CCTAGCAGGCCAGGGTCACTCAAGCATTTCGCTT,2.82,3.21,2.84,0.493,3.9,2.92,1.2,1.25
CCTTACGGGTCACTCCAGGTTATAGTATCGGAGT,3.16,4.38,4.25,1.55,4.67,5.23,0.63,1.7
ACTCGGAGGACAAAGGTCTGAGCTACGCCAGTGA,0.62,0.869,0.954,0.352,0.0538,0.538,-0.424,-0.296

Sequence,PBM binding z-score [1],PBM binding z-score [2],PBM binding z-score [3],PBM binding z-score [4],PBM binding z-score [5],PBM binding z-score [6],PBM binding z-score [7],PBM binding z-score [8]
CCCTACGGGTCAAGGTTATAGCACGGGTGGTACG,3.5,5.05,4.83,0.145,5.35,3.07,0.962,1.07
GGAACGAGGGCAAGTTGTTAGCAGAGTTTGATGG,1.42,1.49,1.82,2.39,0.957,1.46,0.187,1.65
ATCGAAAGGTCCAGGTGAGTATAGAGAAAGGGAA,0.976,0.8,0.946,0.31,0.494,0.94,0.905,0.121
GCTGATAGGTCAACTGATGGTCAGCTAAAGCTCG,3.72,6.23,6.12,1.65,4.91,2.55,-0.713,-0.0716
TCAGACAGTTGAAGGTAACTCAGGTACGCAGTCG,-0.0141,0.206,0.167,1.29,0.943,1.17,0.195,0.508
AGAATGAGGTTACCAAAAATCAGGGAAACGCTTG,0.769,1.84,1.53,1.07,2.47,2.57,1.03,0.541
TCGAGTAGGTTACCAATGGTGCATTCAGCTTTCT,-0.0825,0.138,0.0849,0.244,0.365,-0.118,-0.617,-0.499
AATACAGGGTCACTAGGCCAGATTAGGTACGAAT,3.44,5.37,4.96,3.03,5.9,3.57,1.46,2.83
TAGCCTAGGTCATGCGAGCCAGTATAGTGTCGGC,2.67,3.75,3.79,0.876,3.03,2.98,1.03,0.235
ATCGAAAGGTCGAAGGTGAGTGTACCCACCCGAA,2.58,4.02,3.37,0.847,5.11,2.3,0.0687,0.737
CGAGCGAGGGCATGAGTTGATAGCAAATGCCGAT,0.657,1.14,1.22,2.15,1.19,0.963,-0.509,1.46
CCGAGTAGGTTATGGGGCATTGAGGCAACGGTGA,1.14,0.411,0.507,-0.0381,0.499,0.886,0.453,-0.13
ACTATTAGTTGAGACGAGGGCAACCTATAGGTTG,1.39,0.509,0.764,0.356,0.544,2.63,0.429,0.902
TATACAGGGTCAAAGGCCAGAGTGCGAATGTCGA,3.58,5.91,5,3.25,7.4,3.57,0.842,3.38
TCTAGTTGGTCGAAGGTCACACACTCGAAATGCG,3.99,4.39,3.86,1.37,4.15,3.07,1.83,1.97
AGTCAAAGTTCATCTAGGTAATGTAAGATATGCT,3.87,5.56,6.17,4.52,4.6,2.92,0.21,5.21
CTCGAAAGGTCGTGCTCAGGTGACTATACCAAAC,3.17,5.21,3.82,2.15,4.78,4.26,1.69,0.845
GATACAGGGTCAAGGCCCGAGTACGCGTATTGAT,3.19,5.42,5,2.42,5.69,3.47,0.807,2.35
ACAGACAGGTGAGTGAACGTAACTCAGCTGGACG,-0.371,-0.0638,0.417,-0.336,0.275,-0.437,-0.967,-0.683
